Experimental data reported in the supplement of paper PMC10981050.
Several values for one entry are separate records, joined by “and”; a condition that tells them apart may be missing. Identical values can stand only once. Counter-ions that a name gives are not always drawn.

Tests used:
Assay in all cases: cell viability relative to vehicle control; higher = less cytotoxic
Settings in all cases: 10 µM
K562 = system: K562
Procedure, shortened: (§1)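 Screening covered the Selleck bioactive, kinase and epigenetic probe libraries, less identity-inconsistent compounds, on CRISPR-edited mutant clones and isogenic wild-type clones of four leukaemia lines. Cells, at 2000 per well in 50 µL medium, received a single 10 µM acoustically dispensed dose. After 48 h the supernatant was removed and CellTiter-Glo luminescence was read. Viability was analysed in Genedata Screener as percent of the on-plate vehicle control.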

MARIMO = system: MARIMO
Procedure, shortened: as §1

MOLM14 = system: MOLM14
Procedure, shortened: as §1

OCI-AML2 = system: OCI-AML2
Procedure, shortened: as §1

| Compound | cell viability (K562; SRSF2 genotype: SRSF2 P95H/wt) | cell viability (K562; SRSF2 genotype: SRSF2 wt/wt) | cell viability (MARIMO; SRSF2 genotype: SRSF2 P95H/wt) | cell viability (MARIMO; SRSF2 genotype: SRSF2 wt/wt) | cell viability (MOLM14; SRSF2 genotype: SRSF2 P95H/wt) | cell viability (MOLM14; SRSF2 genotype: SRSF2 wt/wt) | cell viability (OCI-AML2; SRSF2 genotype: P95H/wt) | cell viability (OCI-AML2; SRSF2 genotype: wt/wt) |
| --- | --- | --- | --- | --- | --- | --- | --- | --- |
| CC1(COc2ccc3c(c2)ncn3-c2ccc3cccc(N4CCC(N)CC4)c3n2)COC1 | 84.9% and 68.8% | 71.4% | 5.64% | 16.6% | 5.66% | 1.2% | 14.6% | 13% |
| O=C1Cc2cc(CCN3CCN(c4nsc5ccccc45)CC3)c(Cl)cc2N1 [Ziprasidone hydrochloride] | 87% and 98.6% | 97% | 88.7% | 95.2% | 37.8% | 81.3% | 91.9% | 88.1% |
| COc1cc(NS(=O)(=O)c2ccc(N)cc2)nc(OC)n1 [SulfadiMethoxine sodium] | 106% and 100% | 111% | 100% | 105% | 106% | 107% | 102% | 118% |
| COc1ccc2c(c1)c(CC(=O)O)c(C)n2C(=O)c1ccc(Cl)cc1 [Indometacin Sodium] | 97.1% and 90.1% | 101% | 96.7% | 103% | 105% | 101% | 98.3% | 110% |
| O=C(Oc1cc(S(=O)(=O)c2ccccc2)ccc1[N+](=O)[O-])c1ccc(Cl)cc1 | 104% and 109% | 106% | 106% | 103% | 104% | 107% | 114% | 115% |
| CC1(C)OCCn2c1nc1c(N3CCOCC3)nc(-c3cnc(N)nc3)nc12 | 47.1% and 53.8% | 55% | 45.7% | 36% | 27.3% | 23.9% | 11.2% | 19.6% |
| CC(C)Nc1cc(-c2c[nH]c(C(=O)N[C@H](CO)c3cccc(Cl)c3)c2)c(Cl)cn1 | 73.3% and 90.4% | 81.5% | 37.9% | 40% | 48.8% | 34.9% | 41.8% | 37.6% |
| CCC(=O)NC[C@@H]1C[C@H]1c1cccc2c1CCO2 [Tasimelteon] | 92.1% and 87.6% | 84.4% | 92.1% | 101% | 89% | 93.1% | 88% | 99.3% |
| CC(COc1ccccc1)N(CCCl)Cc1ccccc1 (stereo not given) [Phenoxybenzamine HCl] | 66.1% and 73.8% | 63.2% | 67.3% | 72.5% | 57.5% | 62.7% | 54.4% | 62.1% |
| NC(=O)c1cnc(NCCc2ccc(O)c(Cl)c2)nc1NCc1ccccc1 | 34.2% and 38.5% | 33.3% | 8.49% | 5.28% | 5.95% | 1.62% | 8.8% | 13.2% |
| CC(C)=C[C@H]1C[C@](C)(O)[C@@H]2[C@H]3CC[C@@H]4[C@@]5(C)CC[C@H](OC6OC[C@H](O)[C@H](O[C@@H]7O[C@H](CO[C@@H]8O[C@H](CO)[C@@H](O)[C@H](O)[C@H]8O)[C@@H](O)[C@H](O)[C@H]7O[C@@H]7OC[C@@H](O)[C@H](O)[C@H]7O)[C@H]6O[C@@H]6O[C@@H](C)[C@H](O)[C@@H](O)[C@H]6O)C(C)(C)[C@@H]5CC[C@@]4(C)C34CO[C@@]2(C4)O1 (stereo not given in full) [Jujuboside A] | 109% and 107% | 102% | 101% | 104% | 109% | 102% | 91.6% | 101% |
| CO[C@H]1C[C@@H]2CC[C@@H](C)[C@@](O)(O2)C(=O)C(=O)N2CCCC[C@H]2C(=O)O[C@H]([C@H](C)C[C@@H]2CC[C@@H](OCCO)[C@H](OC)C2)CC(=O)[C@H](C)/C=C(\C)[C@@H](O)[C@@H](OC)C(=O)[C@H](C)C[C@H](C)/C=C/C=C/C=C/1C [Everolimus (RAD001)] | 59.9% and 63.6% | 70.4% | 73.8% | 71.6% | 57.4% | 51.4% | 60% | 61.6% |
| O=C1c2ccccc2-c2n[nH]c3cccc1c23 | 95% and 105% | 95.8% | 72.3% | 72% | 45% | 33.1% | 53.1% | 48.7% |
| CCCOC(=O)c1ccc(O)cc1 [Propylparaben] | 96.5% and 97.2% | 101% | 91.3% | 107% | 98.9% | 105% | 95.6% | 90.1% |
| C=C(CCC=C(C)C)[C@H]1CC[C@]2(C)[C@@H]1[C@H](O)C[C@@H]1[C@@]3(C)CC[C@H](O[C@@H]4O[C@H](CO)[C@@H](O)[C@H](O)[C@H]4O[C@@H]4O[C@H](CO)[C@@H](O)[C@H](O)[C@H]4O)C(C)(C)[C@@H]3CC[C@]12C [Ginsenoside Rk1] | 107% and 97.8% | 107% | 105% | 104% | 108% | 104% | 100% | 104% |
| Nc1nc(=S)c2ncn([C@H]3C[C@H](O)[C@@H](CO)O3)c2[nH]1 | 29.9% and 33.4% | 29.9% | 56.1% | 44.8% | 44.1% | 31.7% | 22.8% | 27.8% |
| CC1=CCC2CC1C2(C)C (stereo not given) | 99.8% and 101% | 99.4% | 95.5% | 94.5% | 98.5% | 99.8% | 97% | 102% |
| CC1(C)CCCC2(C)OC(=O)C=C12 (stereo not given) [Dihydroactinidiolide] | 104% and 93.7% | 94.5% | 97.6% | 104% | 93.8% | 99.7% | 91.1% | 104% |
| O=C(Nc1cccc(Cl)c1)c1ccccn1 | 99.3% and 105% | 97% | 98.5% | 109% | 112% | 114% | 96.2% | 97% |
| CCN1CCC[C@H]1CNC(=O)c1cc(S(N)(=O)=O)ccc1OC [Levosulpiride (Levogastrol)] | 101% and 103% | 108% | 111% | 104% | 109% | 107% | 104% | 93.6% |

| Compound | cell viability (K562; SRSF2 genotype: SRSF2 P95H/wt) | cell viability (K562; SRSF2 genotype: SRSF2 wt/wt) | cell viability (MARIMO; SRSF2 genotype: SRSF2 P95H/wt) | cell viability (MARIMO; SRSF2 genotype: SRSF2 wt/wt) | cell viability (MOLM14; SRSF2 genotype: SRSF2 P95H/wt) | cell viability (MOLM14; SRSF2 genotype: SRSF2 wt/wt) | cell viability (OCI-AML2; SRSF2 genotype: P95H/wt) | cell viability (OCI-AML2; SRSF2 genotype: wt/wt) |
| --- | --- | --- | --- | --- | --- | --- | --- | --- |
| CO[C@@H]1[C@@H](OC)[C@H](C)[C@@](O)(CC(=O)O)O[C@H]1[C@H](C)[C@H]1O[C@@]2(CC[C@@](C)([C@H]3CC[C@@](C)([C@@H]4O[C@@H]([C@H]5O[C@](C)(O)[C@H](C)C[C@@H]5C)C[C@@H]4O[C@@H]4C[C@H](OC)[C@@H](OC)[C@H](C)O4)O3)O2)C[C@H](O)[C@H]1C [Maduramycin Ammonium] | 3.55% and 4.75% | 8.25% | 22.7% | 17.7% | 25.6% | 22.5% | 1.54% | 8.79% |
| COc1cc(N2CCC(N3CCN(C)CC3)CC2)ccc1Nc1ncnc(Nc2ccccc2S(=O)(=O)C(C)C)n1 | 84.8% and 91% | 80.8% | 56.7% | 48.3% | 28.4% | 31.1% | 12.6% | 21.9% |
| COc1ccc2[nH]c([S+]([O-])Cc3ncc(C)c(OC)c3C)nc2c1 (stereo not given) [Omeprazole (Prilosec)] | 97.3% and 91.5% | 95.6% | 92.8% | 98.5% | 94.9% | 95.8% | 98% | 100% |
| Cn1c(=O)c(F)c(Nc2ccc(I)cc2F)c2c(=O)n(C[C@@H](O)CO)cnc21 | 66.4% and 83.6% | 77% | 43.7% | 36.3% | 45.7% | 29.8% | 47.5% | 46.9% |
| COCCOC(=O)C1=C(C)NC(C)=C(C(=O)OC/C=C/c2ccccc2)C1c1cccc([N+](=O)[O-])c1 (stereo not given) [Cilnidipine] | 87.1% and 86.8% | 81.2% | 88.1% | 98.1% | 78.8% | 81.6% | 78.9% | 74.5% |
| CCc1c2c(nc3ccc(O)cc13)-c1cc3c(c(=O)n1C2)COC(=O)[C@]3(O)CC | 10.1% and 21.4% | 13.4% | 5.36% | 3.23% | 1.02% | 0.95% | 0.48% | 1.9% |
| NCC(=O)Nc1ccc(-n2nc(C(F)(F)F)cc2-c2ccc3c(ccc4ccccc43)c2)cc1 | 0.38% and 0.39% | 0.29% | 0.31% | 0.5% | 0.18% | 0.22% | 0.19% | 0.23% |
| CCC1=C[C@@H]2CN(C1)Cc1c([nH]c3ccccc13)[C@@](C(=O)OC)(c1cc3c(cc1OC)N(C)[C@H]1[C@@](O)(C(=O)OC)[C@H](OC(C)=O)[C@]4(CC)C=CCN5CC[C@]31[C@@H]54)C2 [Vinorelbine Tartrate] | 15% and 35% | 31.6% | 7.46% | 7.57% | 0.68% | 0.99% | 1.63% | 3.83% |
| CC(C)=CCC[C@](C)(O[C@@H]1O[C@H](CO)[C@@H](O)[C@H](O)[C@H]1O)[C@H]1CC[C@]2(C)[C@@H]1[C@H](O)C[C@@H]1[C@@]3(C)CC[C@H](O)C(C)(C)[C@@H]3[C@@H](O)C[C@]12C [Ginsenoside F1] | 107% and 106% | 102% | 105% | 97.8% | 109% | 104% | 105% | 106% |
| Cc1ccccc1CN1C2=NCCN2C(=O)C2=C1CCN(Cc1ccccc1)C2 [TIC10 analogue] | 98.2% and 97.9% | 95.9% | 104% | 104% | 103% | 103% | 88% | 101% |
| COc1cc2nccc(Oc3ccc(NC(=O)C4(C(=O)Nc5ccc(F)cc5)CC4)cc3)c2cc1OC | 9.94% and 12.3% | 20.6% | 69.1% | 66.8% | 5.29% | 5.9% | 19.2% | 28% |
| CC(=O)Cc1cc(=O)c2c(C)cc(O)c([C@@H]3O[C@H](CO)[C@@H](O)[C@H](O)[C@H]3O)c2o1 [Aloesin] | 101% and 97.6% | 102% | 102% | 104% | 109% | 101% | 105% | 105% |
| O=c1[nH]c(=O)n([C@H]2C[C@H](O)[C@@H](CO)O2)cc1C(F)(F)F [Trifluridine (Viroptic)] | 85.4% and 99.2% | 85.7% | 48.5% | 52.3% | 52.7% | 18.8% | 21.6% | 26.8% |
| Cc1noc(-c2ccc(CSCCC(=O)O)cc2)c1NC(=O)OC(C)c1ccccc1Cl (stereo not given) | 106% and 105% | 104% | 101% | 113% | 104% | 102% | 104% | 111% |
| O=C1CCC(N2C(=O)c3ccccc3C2=O)C(=O)N1 (stereo not given) [Thalidomide] | 92.1% and 86.8% | 84.5% | 83.2% | 86.4% | 87.5% | 86.7% | 93.8% | 91.4% |
| O=C(O)CC(O)(CC(=O)OCc1ccc(O[C@@H]2O[C@H](CO)[C@@H](O)[C@H](O)[C@H]2O)cc1)C(=O)OCc1ccc(O[C@@H]2O[C@H](CO)[C@@H](O)[C@H](O)[C@H]2O)cc1 (stereo not given in full) [Parishin B] | 106% and 105% | 109% | 103% | 98.4% | 113% | 105% | 99.6% | 100% |
| COc1cc2c(cc1OC)CN(C(=O)/C=C/c1c(-c3ccccc3)n(C)c3ncccc13)CC2 | 63.9% and 81.1% | 71.3% | 69.1% | 70.5% | 47.7% | 44.2% | 51.6% | 49% |
| NC(=O)c1cccnc1 [Nicotinamide (Vitamin B3)] | 106% and 112% | 113% | 107% | 103% | 105% | 104% | 104% | 111% |
| COC(=O)[C@H](O)[C@@H](NC(=O)c1ccccc1)c1ccccc1 | 108% and 104% | 107% | 108% | 103% | 98.1% | 106% | 104% | 110% |
| N#C/C(=C(/N)Sc1ccc(N)cc1)c1ccccc1C(F)(F)F | 85.3% and 90.9% | 85.1% | 54% | 46.4% | 82.4% | 91.5% | 67.7% | 61.3% |
